# High-throughput results deposited in PubChem by National Center for Advancing Translational Sciences (NCATS).
# Compounds with a hit are over-represented: about 2.8% of the library has one in this group of screens.
# Pol kappa inh-1 – inhibitors of human DNA polymerase kappa; Q9UBT6; Potency, µM (doses to about 107 µM), for inactives: at the top dose activity, negative = inhibition, most hits filed as inhibitors; purified Pol kappa, fluorescent DNA synthesis assay, 10 min; 0.53% of 400,000 active; further: potency means the concentration at half of the fitted maximal effect; on the % scale 0 is the no-effect control and ±100 the full control effect
#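 Pol kappa 10 nM + cpd, 15 min RT; start w/ substrate 50 nM final; fluorescence kinetic read, 0 and 10 min. Neg ctrl: buffer, no enzyme.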
# Pol iota inh – blocks human DNA polymerase iota activity. Potency, µM (titrated, usually from 115 µM), without a hit: at the top dose activity, negative = inhibition, usual class: inhibitors. Pol iota fluorescent replication assay, 10 min. 1% of 390,000 active; further: potency means the concentration at half of the fitted maximal effect
#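 Pol iota at 10 nM preincubated 15 min with compounds at room temperature; reaction started with fluorescent substrate, 50 nM final. Fluorescence read kinetically at 0 and 10 min; buffer-only wells as negative control.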
# WRN helicase inh-1 – blocks human WRN helicase; WRN helicase unwinding, fluorescent forked duplex, kinetic; Potency, µM (top dose mostly 114 µM), for inactives: at the top dose activity change, negative = inhibition, most hits filed as inhibitors; 0.46% of 360,000 active; AID 651768; further: potency means the concentration at half of the fitted maximal effect; on the % scale 0 is the no-effect control and ±100 the full control effect; nearly all actives have a fitted effect of over 55% in size
#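 WRN at 20 nM final preincubated with compound 15 min at room temperature; reaction started with 100 nM fluorophore/quencher forked duplex oligonucleotide and 2 mM ATP final. Unwinding followed kinetically by red fluorescence (ex 525, em 598 nm).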
# POLB inh – blocks human DNA polymerase beta activity. Pol beta primer extension/strand displacement, fluorescence kinetic. P06746. 1.3% of 340,000 active. AID 485314. Potency, µM (titrated, usually from 114 µM), without a hit: top-dose activity change, negative = inhibition, hits mostly inhibitors; further: potency means the concentration at half of the fitted maximal effect; on the % scale 0 is the no-effect control and ±100 the full control effect
#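 Enzyme-only controls used 10 nM Pol beta; buffer lacking enzyme served as negative control. Compound preincubated 15 min, then 50 nM substrate added; 0 and 10 min reads at room temperature.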
# PI5P4K alpha inh – blocks human PI5P4K alpha kinase activity. 1.2% of 330,000 active. max response, %. PI5P4Kalpha enzyme, ADP-Glo luminescence, 60 min; stronger effect = lower value; active means max response of -50% or lower; inconclusive means between -30% and -50%; inactive means -30% or higher; further: value at the top dose of about 77 µM; on the % scale 0 is the no-effect control and ±100 the full control effect
# Target sequence (P48426 whole entry, looked up): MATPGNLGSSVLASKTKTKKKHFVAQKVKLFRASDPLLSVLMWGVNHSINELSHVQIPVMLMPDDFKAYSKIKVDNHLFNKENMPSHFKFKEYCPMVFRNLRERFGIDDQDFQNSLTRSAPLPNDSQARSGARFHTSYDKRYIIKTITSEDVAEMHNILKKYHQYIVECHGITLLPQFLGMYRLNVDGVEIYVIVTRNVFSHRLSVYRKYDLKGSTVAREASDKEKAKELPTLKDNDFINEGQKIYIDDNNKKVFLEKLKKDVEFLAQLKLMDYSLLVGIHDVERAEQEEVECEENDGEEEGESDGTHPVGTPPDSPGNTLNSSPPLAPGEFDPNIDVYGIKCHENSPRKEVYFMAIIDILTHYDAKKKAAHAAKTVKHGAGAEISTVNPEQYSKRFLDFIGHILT
#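 Luminescence from ADP-Glo served as readout of PI5P4Kalpha activity in a qHTS format. Reaction: enzyme, substrate, compound, ATP at 5 microM final, 60 min at RT.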
# Pol eta inh-1 – DNA polymerase eta (human) inhibition; 1.2% of 390,000 active; Q9Y253; Potency, µM (titrated, usually from 114 µM), for inactives: top-dose activity change, negative = inhibition, usual class: inhibitors; AID 588591; recombinant Pol eta, fluorescent DNA replication assay; further: potency means the concentration at half of the fitted maximal effect; on the % scale 0 is the no-effect control and ±100 the full control effect
#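 Pol eta at 10 nM preincubated with compounds 15 min at room temperature; reaction started with fluorescent substrate (50 nM final) and read kinetically at 0 and 10 min.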
# GALK inh confirm – confirmation of human galactokinase (GALK) inhibitors; shares compounds with Pol eta inh-1; purified GALK, Kinase-Glo ATP depletion luminescence; Potency, µM (top dose mostly 115 µM), inactives show at the highest dose activity, negative = inhibition, most hits filed as inhibitors; 70% of 150 active; AID 2015
# Target sequence (P51570 whole entry, looked up): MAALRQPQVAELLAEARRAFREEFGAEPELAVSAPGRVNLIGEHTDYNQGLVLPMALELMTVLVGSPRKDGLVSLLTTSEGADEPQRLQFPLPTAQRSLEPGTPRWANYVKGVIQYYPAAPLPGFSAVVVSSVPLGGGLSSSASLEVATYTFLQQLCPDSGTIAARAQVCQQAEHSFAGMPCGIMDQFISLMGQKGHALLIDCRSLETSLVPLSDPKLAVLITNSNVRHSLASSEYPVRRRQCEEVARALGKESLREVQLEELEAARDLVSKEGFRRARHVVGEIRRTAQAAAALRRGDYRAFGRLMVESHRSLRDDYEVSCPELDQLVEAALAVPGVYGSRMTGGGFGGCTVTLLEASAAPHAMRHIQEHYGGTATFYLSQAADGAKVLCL
# GALK redox cs – generates H2O2 by redox cycling, flagging GALK artifacts. Potency, µM (top dose mostly 115 µM), without a hit: at the highest dose activity change, negative = H2O2 signal, most hits filed as inhibitors. 40% of 150 active. Phenol red-HRP H2O2 redox cycling, absorbance 600 nm. shares compounds with Pol eta inh-1
# HEK293 viability – HEK-293 cytotoxicity, GALK inhibitor secondary; shares compounds with Pol eta inh-1; HEK-293 viability, ATP luminescence (CellTiter-Glo), 24/48 h; Potency, µM (titrated, usually from 46.1 µM), inactives show at the top dose activity change, negative = cytotoxicity, actives largely listed as inhibitors; 10% of 170 active; AID 2547; further: potency means the concentration at half of the fitted maximal effect; on the % scale 0 is the no-effect control and ±100 the full control effect
# Pol kappa inh-2 – confirmation of human DNA polymerase kappa inhibitors. shares compounds with Pol eta inh-1. purified Pol-kappa, fluorescent strand-displacement substrate. Potency, µM, usual class: inhibitors. 76% of 920 active; further: potency means the concentration at half of the fitted maximal effect
# Pol eta inh-2 – confirmation of human DNA polymerase eta inhibitors; shares compounds with Pol eta inh-1; Potency, µM, actives largely listed as inhibitors; 64% of 2,600 active; Pol eta primer extension, TAMRA/BHQ fluorescence, 10 min; further: potency means the concentration at half of the fitted maximal effect
# WRN helicase inh-2 – WRN helicase inhibition, cherry-pick retest; shares compounds with WRN helicase inh-1; WRN helicase DNA unwinding, fluorescence kinetic; Potency, µM (series often up to 57.1 µM), without a hit: at the top dose activity, negative = inhibition, usual class: inhibitors; 63% of 610 active; AID 720497; further: potency means the concentration at half of the fitted maximal effect; nearly all actives have a fitted effect of over 65% in size
# TO DNA binding – binds DNA, flagged in WRN inhibitor counterscreen | shares compounds with WRN helicase inh-1 | thiazole orange DNA binding displacement, fluorescence | Potency, µM (highest dose often 57.1 µM), for the others: at the highest dose activity change, negative = inhibition, most hits filed as inhibitors | 10% of 610 active | AID 720499;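 further: drop in dye fluorescence marks compound binding to DNA; potency means the concentration at half of the fitted maximal effect; on the % scale 0 is the no-effect control and ±100 the full control effect; nearly all actives have a fitted effect of over 60% in size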
# BLM helicase inh – blocks human BLM helicase in WRN counterscreen | AID 720503 | 60% of 610 active | shares compounds with WRN helicase inh-1 | Potency, µM (titrated, usually from 57.1 µM), inactives show at the highest dose activity change, negative = inhibition, actives largely listed as inhibitors | Recombinant BLM helicase DNA unwinding, red fluorescence; further: potency means the concentration at half of the fitted maximal effect; nearly all actives have a fitted effect of over 60% in size
# ADP-Glo counter – interferes with ADP-Glo detection without enzyme present; ADP-Glo detection counter-screen, luciferase luminescence, no enzyme; AID 743285; Potency, µM (doses to about 76.9 µM), inactives show at the top dose activity change, negative = inhibition, usual class: inhibitors; 1,100 tested, under 10 active; shares compounds with PI5P4K alpha inh
# Starred values were filed as active, the others as inactive; i = inactive; ? = inconclusive; . = no result given; ! = not confirmed by another sample; [ ] = dose if it differs, or a comment. Unless noted, the call rests on the fitted dose curve; in most records, active means well fitted curve in the direction sought with a large enough effect; inconclusive means small, poorly fitted or top-dose-only effect, or another doubt; inactive means no such curve, though single readings can be large; an effect the other way counts as inactive or inconclusive.
SMILES,Pol kappa inh-1,Pol iota inh,WRN helicase inh-1,POLB inh,PI5P4K alpha inh,Pol eta inh-1,Pol eta inh-2,WRN helicase inh-2,TO DNA binding,BLM helicase inh,others
O=C1COc2ccc(C(=O)COC(=O)c3ccco3)cc2N1,10%,24%,3%,6%,-26,0%,.,.,.,.,
COc1ccccc1CCNC(=O)c1ccc2c(c1)c(C)c(C)n2C,-9%,28%,.,-2%,.,-13%,.,.,.,.,
CCCCNC(=O)c1ccc2nc(-c3ccco3)c(-c3ccco3)nc2c1,8.9µM*,?,79µM*,20µM*,-73*,14µM*,?,.,.,.,Pol kappa inh-2=21*;ADP-Glo counter=-10%
C=CCN1C(=O)/C(=C/C=C2/N(CC)c3ccc(S(=O)(=O)N(C)C)cc3N2CC)SC1=S,-18%,?,5.3µM*,4.5µM*,-14,45µM*,38*,9.6µM*,i,9.6µM*,
NC(=O)c1ccsc1NC(=O)c1ccc([N+](=O)[O-])o1,79µM*,50µM*,-9%[11.6 µM],.,-52*,45µM*,?,.,.,.,ADP-Glo counter=-15%
N#Cc1c(C(=O)c2cccs2)no[n+]1[O-],.,.,.,.,.,.,?,22µM*,-8%,24µM*,
Cc1cccc(C(=O)N=c2c(C#N)cc3c(=O)n4cccc(C)c4nc3n2Cc2ccco2)c1,28µM*,8.9µM*,25µM*!,20µM*,-93*,4.5µM*,43*,24µM*,-29%,?,
CCCN(CCC)S(=O)(=O)c1ccc(NC(=O)Cc2cccs2)cc1,-36%,?,-20%[57.1 µM],?,.,?,76*,.,.,.,
CCCc1nn2c(=O)cc(COC(=O)c3ccccc3NC(=O)COc3ccccc3F)nc2s1,-9%[60.1 µM],8%,.,-8%,.,0%,.,.,.,.,
CCCCC1C(=O)CC[C@H]2[C@@H]1CC(=O)[C@@H]2C/C=C\CCCC(=O)O (stereo not given in full),-26%,?,?,26%,-1,?,?,.,.,.,
COc1cccc(-n2c(SCC(=O)N3CCc4ccccc43)nnc2-c2c[nH]c3ccccc23)c1,-3%,-1%,4%,0%,-1,-4%,.,.,.,.,
COc1ccccc1/C=C/C(=O)c1cc(Br)ccc1OC(=O)c1ccco1,-23%,-6%,0%,.,3,4%,.,.,.,.,
O=C(Nc1ccc2nc(-c3ccco3)c(-c3ccco3)nc2c1)N1CCN(c2ccccn2)CC1,28µM*,3.2µM*,18µM*,1.6µM*,-91*,3.2µM*,?,.,.,.,ADP-Glo counter=0%
COc1ccc(C(=O)c2ccccc2)c(O)c1,?,0%,-16%,2%,4,-9%,.,.,.,.,
COc1ccc(/C=C/C(=O)c2c(O)c(OC)c3occc3c2OC)cc1OC,9%,-11%,.,.,.,.,.,.,.,.,
O=c1c(C(c2ccc(O)cc2)c2c(O)nc3n(c2=O)CCS3)c(O)nc2n1CCS2,-40%,-26%,15µM*,3%,-59*,20µM*,?,?,-8%,?,
CCOc1cc(/C=C2\C(=O)ON=C2c2ccccc2)cc(Br)c1O,0%,?,?,5%,-79*,?,.,?,-2%,?,GALK inh confirm=?;GALK redox cs=0%;HEK293 viability=6%
O=C(c1ccc2nc(-c3ccco3)c(-c3ccco3)nc2c1)N1CCN(c2ncccn2)CC1,?,?,45µM*,40µM*,-53*,?,?,.,.,.,ADP-Glo counter=-4%
O=C(Nc1ccc(C(=O)N2CCCCC2)cc1)c1ccccc1,-5%,3%,-3%,.,-26,3%,.,.,.,.,
Cc1cc(C)cc(C(=O)C[n+]2cccc(Br)c2)c1,-1%,-5%,.,.,.,.,.,.,.,.,
COc1ccc(C)c2sc(N(Cc3cccnc3)C(=O)CCc3ccccc3)nc12,-7%[60.1 µM],39%,.,0%,.,-16%,.,.,.,.,
N#Cc1c(-c2ccc(Cl)c([N+](=O)[O-])c2)no[n+]1[O-],.,.,.,.,.,.,76*,19µM*,-13%,22µM*,
COc1ccccc1-n1nnnc1SCC(=O)NCC1CCCO1 (stereo not given),5%,-8%,9%,.,1,-12%,.,.,.,.,
CC1=NOC(=O)/C1=C\c1ccc(-c2cccc(Cl)c2)o1,-12%,?,13µM*,?,?,20µM*,?,?,-12%,7.6µM*,
O=C(COc1ccccc1Cl)Nc1cc(-c2ccccc2F)nn1-c1ccccc1,4%[60.1 µM],9%,.,7%,.,-10%,.,.,.,.,
